Most compounds without a hit are left out; they make up all but 2.8% or so of the library.
Calpain2 inh: inhibitors of pig calpain II. hit rate 0.37% among 220,000. purified calpain II, fluorogenic peptide substrate, 30 min. inhibition, % at 16 µM;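 active = inhibition above about 50%, limit read from the data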
Bim-Mcl-1: inhibitors of Bim-Mcl-1 interaction, human. Bead-based flow cytometry, Bim peptide-Mcl-1 binding. AID 1009. Q07820. inhibition, % at 10 µM. hit rate 0.1% among 190,000; in the data active = inhibition above about 40%
Target sequence (Q07820 whole entry, looked up): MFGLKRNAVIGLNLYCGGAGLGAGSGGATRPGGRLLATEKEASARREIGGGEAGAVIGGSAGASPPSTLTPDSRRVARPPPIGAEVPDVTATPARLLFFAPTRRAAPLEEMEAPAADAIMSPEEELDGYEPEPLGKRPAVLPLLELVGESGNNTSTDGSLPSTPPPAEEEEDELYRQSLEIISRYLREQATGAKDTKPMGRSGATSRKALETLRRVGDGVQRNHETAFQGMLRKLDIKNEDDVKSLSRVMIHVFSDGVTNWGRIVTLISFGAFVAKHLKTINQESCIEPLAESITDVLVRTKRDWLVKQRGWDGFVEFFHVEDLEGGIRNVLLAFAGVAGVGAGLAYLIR
Mcl1 Bid PPI: Mcl-1/Bid interaction inhibition; Q07820; AID 1021; inhibition, % at 21.7 µM; TR-FRET Mcl-1/Bid-Dy647 peptide binding, 1536-well; hit rate 0.97% among 220,000;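 active = compounds that cut the binding signal by more than half at the single screening dose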;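 also: His-tagged Mcl-1 with europium anti-His antibody binding Bid BH3 peptide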
TNF death inh: inhibitors of TNF-alpha induced necroptosis in Jurkat FADD-/- cells. hit rate 0.068% among 220,000. Jurkat FADD-/- TNF necroptosis rescue, ATP luminescence, 24 h; 0 = TNF only, 100 = no-TNF cells. activation (protection from cell death), % at 10 µM;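 active = activation, meaning protection from cell death, of at least 50% relative to plate controls; inactive = activation below 50%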;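 also: necroptosis triggered by 40 ng/mL TNF-alpha added together with compound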
zVAD death inh: L929 zVAD cell death inhibition; L929 zVAD necroptosis rescue, ATP luminescence, 24 h; with zVAD 60 µM; viability rescue, % at 10 µM; hit rate 0.38% among 220,000; AID 1377;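 active = activation, scaled between plate controls, above about 75%, limit read from the data; inactive = activation under that limit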
Mcl1 Noxa PPI: disrupts binding of human Mcl-1 to Noxa peptide; TR-FRET Mcl-1/Noxa peptide binding, 2 h; inhibition, % at 21.7 µM; Q07820; AID 1022; hit rate 1.5% among 220,000;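 active = compounds that cut the protein-peptide binding signal by more than 50% relative to plate controls in a single-dose test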;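 also: His-tagged Mcl-1 with rhodamine Noxa BH3 peptide and terbium anti-His antibody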
Of the large screens only hits and unclear results are named; the others gave an inactive call.

O=C(O)CCCCC1CCSS1 (centres undefined)	Mcl1 Bid PPI 97, Mcl1 Noxa PPI 74
COC(=O)c1cccc(NC(=S)NCc2ccc(Cl)cc2)c1	none
COc1ccc(C(=O)N2CCN(Cc3cc(OC)c(O)c(OC)c3)CC2)cc1OC	Mcl1 Bid PPI 58
C/C(=N/NC(=O)CNC(=O)Cc1ccc(Cl)cc1)c1ccco1	none (no result: Bim-Mcl-1)
Cn1c(=O)[nH]c(=O)c2c1nc(SCCO)n2CC(O)COc1ccccc1 (centres undefined)	none
Oc1c(Cl)cc(Cl)cc1CNn1cnnc1	none
Oc1ccc(/C=N/N2CCN(c3ccccn3)CC2)cc1	none (no result: Bim-Mcl-1)
Nc1c(S(=O)(=O)c2cccs2)c2nc3ccccc3nc2n1/N=C/c1cccc(O)c1	Mcl1 Noxa PPI 72.8
NC1=NC(=O)/C(=C\c2ccco2)S1	Mcl1 Noxa PPI 56.9 (no result: Bim-Mcl-1)
Cc1ccc(/C=C2\C(=O)Nc3ccccc32)o1	zVAD death inh 78, Mcl1 Noxa PPI 62
COc1ccccc1NC(=O)C1=C(C)NC(=O)NC1c1cc(C)cs1 (centres undefined)	none (no result: zVAD death inh)
CCOC(=O)/C(N=Nc1c(Br)cc(Br)cc1Br)=C(\C)O	none
COc1cc(/C=C2/NC(=O)N(Cc3ccccc3F)C2=O)cc(OC)c1O	Bim-Mcl-1 51.0, Mcl1 Noxa PPI 56.8
CCCCC(CC)CNC(=O)Cn1c(=S)[nH]c2ncccc2c1=O (centres undefined)	none
Cc1ccc(CNc2nc(C)nc3sc4c(c23)CCC4)cc1	Mcl1 Bid PPI 91.2
COc1cccc(CN2CCNC(=O)C2CC(=O)NCCc2nc(C)c(C)s2)c1OC (centres undefined)	none
Cc1cc(C(=O)OCC(=O)Nc2ccccc2[N+](=O)[O-])c2ccccc2n1	none
Cc1[nH]n(-c2ncc(-c3ccc(Cl)cc3)s2)c(=O)c1C(c1ccc(Cl)cc1)C(C#N)C#N (centres undefined)	Mcl1 Bid PPI 51, Mcl1 Noxa PPI 92
CC(=O)c1cc(CN2CCN(Cc3ccccc3)C(CCO)C2)cs1 (centres undefined)	none
CCOC(=O)CSc1nnc2n1C(C)(C)Cc1ccccc1-2	Mcl1 Noxa PPI 92.4
O=S(=O)(NC1CCCCC1)c1ccc(Br)cc1	none
O=C(NCCCN1CCOCC1)c1c(O)c2cc(Br)cc(Br)c2[nH]c1=O	none (no result: Calpain2 inh, Bim-Mcl-1, Mcl1 Bid PPI, Mcl1 Noxa PPI)
CCOc1cc(/C=C2/NC(=O)N(Cc3ccccc3F)C2=O)ccc1O	none
C=CCn1c(SCCOc2ccc(OC)cc2)nnc1C(C)NC(=O)c1ccc(OC)cc1 (centres undefined)	none
Cc1cc(N=Cc2c(O)ccc3ccccc23)no1	none
CCC(=O)Nc1cc(-c2cc3ccccc3oc2=O)ccc1OC	none
Cc1nn(C)cc1C1C2=C(CC(C)(C)CC2=O)OC2=C1C(=O)CC(C)(C)C2	none
CC1=NN(C(N)=S)C(=O)C1N=Nc1ccc(O)cc1 (centres undefined)	Mcl1 Noxa PPI 78
Cn1cc(Cl)c(C(=O)N2CCN(c3ncccn3)CC2)n1	none
COc1cc([N+](=O)[O-])cc(/C=N\NC(=O)C2COc3ccccc3O2)c1O (centres undefined)	none (no result: Bim-Mcl-1)
Cc1ccc(-c2noc(-c3ccccc3C(=O)N3CCN(C)CC3)n2)cc1	Mcl1 Bid PPI 71
O=S(=O)(Nc1cccnc1)c1ccc(Cl)c(C(F)(F)F)c1	none
CN(/N=C\c1ccc(O)c(O)c1)c1nc(-c2ccccc2)cc(-c2ccccc2)n1	Mcl1 Noxa PPI 72.5
O=C(O)c1cccc(Cn2c(Cl)c(/C=N/NC(=O)c3cc4ccccc4cc3O)sc2=O)c1	Calpain2 inh 59, Mcl1 Noxa PPI 87 (no result: Bim-Mcl-1)
Cc1cc2occ(CC(=O)OCC(=O)Nc3sc4c(c3C#N)CCC(C)C4)c2cc1C (centres undefined)	none (no result: zVAD death inh)
O=C(CP(=O)(c1ccccc1)c1ccccc1)Nc1nc2ccc(Cl)cc2s1	Mcl1 Bid PPI 96.9 (no result: Bim-Mcl-1)
O=C(COC(=O)c1ccc(F)cc1F)Nc1ccc2[nH]c(=O)[nH]c2c1	Mcl1 Noxa PPI 69
CCc1ccc(C(=O)NNc2ccc(F)cc2F)cc1	none (no result: Bim-Mcl-1)
O=C(CC1C(=O)NCCN1CC1CCCCC1)NCc1cccc(F)c1F (centres undefined)	none
CC(C)COP(=O)(OCC(C)C)C(Nc1ccccc1)c1ccc2c(c1)OCO2 (centres undefined)	Calpain2 inh 51.5
COc1ccc(-c2cc(C(=O)NC(Cc3cc4ccccc4[nH]3)C(=O)O)c(C)o2)cc1OC (centres undefined)	Calpain2 inh 52
Cc1cc(=O)[nH]c2c(N=Nc3ccc(O)cc3)c(N)nn12	Mcl1 Noxa PPI 57
CC1=NNC(=O)C1CC(=O)N/N=C(\C)c1ccco1 (centres undefined)	Mcl1 Noxa PPI 112.0
CC1CN(C(=O)c2c(Br)cnn2C)CC(C)O1 (centres undefined)	none
CCOc1c(Cl)cc(CNc2ccc(N3CCCC3)cc2)cc1OC	Mcl1 Noxa PPI 88.4
CC(=O)Nc1ccc(/C=N/NC(=O)c2cc(-c3ccco3)nc3ccccc23)cc1	none (no result: Bim-Mcl-1)
Cn1c(N)c(C(=O)COC(=O)CCCc2nc3ccccc3s2)c(=O)n(C)c1=O	Calpain2 inh 50.7
COc1ccc(S(=O)(=O)c2c(N)n(Cc3ccco3)c3nc4ccccc4nc23)cc1	Mcl1 Noxa PPI 57.5
O=C(O)c1cc([N+](=O)[O-])c(N2CCCC2)c([N+](=O)[O-])c1	none
CCCCOc1ccc(Cc2c(Cl)nc(SC)nc2N2CCOCC2)cc1	Bim-Mcl-1 45
Cc1ccc(S(=O)(=O)NC(=O)c2cc(C)n(C3CC3)c2C)cc1	none
O=C(Nc1ccncc1)c1ccc2c(c1)C(=O)N(C1CCCCC1)C2=O	none
O=C(N/N=C/c1cccc([N+](=O)[O-])c1)c1cc(-c2ccc3c4c(cccc24)CC3)n[nH]1	Mcl1 Bid PPI 60
CN(C)c1ccc(C(c2nnnn2C(C)(C)C)N2CCc3ccccc3C2)cc1 (centres undefined)	Mcl1 Noxa PPI 68.3
O=C(COc1ccc2ccc(=O)oc2c1)c1ccccc1	none (no result: Bim-Mcl-1)
Cc1ccc(OCC(=O)NNC(=O)C2CCCO2)c(C)c1 (centres undefined)	none
Cc1cc(C(=O)OCC(=O)Nc2sc3c(c2C#N)CCC(C)C3)c2ccccc2n1 (centres undefined)	Mcl1 Noxa PPI 93
Cc1cccc(N2CCN(c3ccc(NC(=O)/C=C(/C(=O)O)c4ccccc4)cc3)CC2)c1	Mcl1 Noxa PPI 52.3
[O-][n+]1onc2c1CCC(=N/O)/C2=N\Nc1ccccc1	Mcl1 Noxa PPI 78 (no result: Bim-Mcl-1)
C=CCN1C(=O)CS/C1=N\N=C\c1cccc([N+](=O)[O-])c1	none
Nc1nnc(CC(=O)N/N=C/c2cccc(OCCOc3ccccc3)c2)s1	Mcl1 Bid PPI 51
O=C(Nc1cccc([N+](=O)[O-])c1)c1cccc(C(=O)Nc2cccc([N+](=O)[O-])c2)c1	Calpain2 inh 56, Mcl1 Bid PPI 53, Mcl1 Noxa PPI 62 (no result: Bim-Mcl-1)
Cc1cnc([N+](=O)[O-])n1CCOC(=O)NC(=O)c1ccc(F)cc1	none
Cc1ccccc1NC(=S)N(CCN1CCCCCC1)Cc1cccs1	none
O=C(NN=C1C2CC3CC1CC(Cl)(C3)C2)c1ccccn1	Mcl1 Noxa PPI 67.4

Screening results deposited in PubChem by several laboratories.
